In PubChem BioAssay AID624330 (Southern Research Specialized Biocontainment Screening …, 2012):
In all, about 340,000 compounds went through this assay and about 2,100 (0.62%) were called active.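 Rule for the calls: active = first-screen hits whose inhibition reached a set limit at any dose in the follow-up dose series; inconclusive = inhibition above the set first-screen limit but never retested; inactive = the rest.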 These entries were drawn from the full list. Measured potencies and affinities stand elsewhere.

Molecular target: Rac GTPase-activating protein 1 (Homo sapiens) (UniProt Q9H0H5)
Experiment: MgcRacGAP GTPase-activating activity inhibitors, confirmation, biochemical, ADP Hunter fluorescence, primary and confirmatory (AID 624330);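 note: fluorescence reports GDP produced by GAP-driven GTP hydrolysis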
Settings: MgcRacGAP-stimulated Rac1 GTP hydrolysis, at 30 µM, active compounds read high, GST-tagged Rac1 F28L mutant substrate

Rac GTPase-activating protein 1 (Homo sapiens), sequence (Q9H0H5 whole entry, looked up): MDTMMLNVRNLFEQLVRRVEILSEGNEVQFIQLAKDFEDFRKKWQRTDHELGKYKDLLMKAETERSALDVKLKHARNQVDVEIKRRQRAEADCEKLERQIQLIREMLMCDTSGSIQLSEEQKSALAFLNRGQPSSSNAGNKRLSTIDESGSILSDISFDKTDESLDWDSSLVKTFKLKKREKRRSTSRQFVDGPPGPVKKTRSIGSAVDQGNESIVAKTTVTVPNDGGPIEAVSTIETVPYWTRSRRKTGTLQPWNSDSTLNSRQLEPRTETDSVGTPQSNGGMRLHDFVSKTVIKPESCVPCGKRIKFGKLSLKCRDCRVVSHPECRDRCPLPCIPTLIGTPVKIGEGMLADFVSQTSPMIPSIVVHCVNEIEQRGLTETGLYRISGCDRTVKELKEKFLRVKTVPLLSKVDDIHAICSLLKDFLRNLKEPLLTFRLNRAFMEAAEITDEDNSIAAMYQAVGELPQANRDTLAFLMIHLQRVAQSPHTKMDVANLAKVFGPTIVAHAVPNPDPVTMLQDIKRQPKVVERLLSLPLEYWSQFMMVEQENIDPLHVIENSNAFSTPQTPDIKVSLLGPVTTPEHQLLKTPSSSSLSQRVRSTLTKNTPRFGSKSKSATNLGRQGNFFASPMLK

inhibition, inactive:
Cc1nn(Cc2ccccc2)c(C)c1NC(=O)CSc1nnc(-c2cc(Cl)ccc2O)n1C 3.78%
COc1ccccc1-c1nnc(SCC(=O)c2c(N)n(C3CC3)c(=O)[nH]c2=O)o1 4.98%
O=C(CCC1CCCN(C(=O)c2ccc3c(c2)OCO3)C1)NCc1ccc(F)c(F)c1 (stereo not given) 6.44%
CCCC(=O)Nc1c(-c2ccccc2)c(=O)c(C)nn1-c1ccccc1 -2.47%
Cc1cccc(NC(=O)CSCc2cc(=O)n3c(C)csc3n2)c1C -9.75%
CCOCCCNCC(=O)NC1(C)C2CCC(C2)C1(C)C (stereo not given) 14.5%
CCOCCCNC(=O)C(=O)NCCCOCC 6.87%
CC(NC(=O)CNC(=O)c1cccc(Cl)c1)c1ccccc1 (stereo not given) 0.16%
CCCCNc1c(-c2ccc(-c3ccc(C(C)=O)cc3)c(OC)c2)nc2cc(C)ccn12 4.91%
Cc1c(Cc2ccccc2)c(=O)oc2c(C)c(OCC(=O)N[C@@H](Cc3ccccc3)C(=O)O)ccc12 1.68%
C[C@@H]1CN([C@@H](C)CO)C(=O)c2cc(NC(=O)Nc3ccc4c(c3)OCO4)ccc2O[C@H]1CN(C)S(=O)(=O)c1cn(C)cn1 11.5%
COc1ccc2c(c1)CC=C1C2CCC2(C)C(=O)C(=NO)CC12 (stereo not given) 5.55%
CC12CCC3C(=CCc4cc(O)ccc43)C1CC(=NO)C2O (stereo not given) 27.1%
COc1cc(/C=N/N2C(C)CCCC2C)cc(Br)c1O (stereo not given) 10.5%
CCc1n[nH]c(=S)n1/N=C/c1cc(Br)c(O)c(OC)c1 14.8%
COc1cc(/C=N/N2C(=O)CSC2=S)cc(Br)c1O 24.4%
Oc1c(Br)cc(/C=N/n2c(-c3ccccc3)n[nH]c2=S)cc1Br 17.3%
Cc1nnc(C)n1/N=C/c1cc(Br)cc(Br)c1O 13.7%
CCN=c1scc(C)n1/N=C/c1ccc(O)c(O)c1O -35.3%
COc1cc2ncnc(NCc3ccc(F)cc3)c2cc1OC 5.92%
COc1ccc(-n2cnnc2SCC(=O)Nc2cc(C)on2)cc1 0.92%
Cc1nn(-c2nc3ccccc3[nH]2)c(N)c1-c1ccc(Cl)cc1 14.1%
COc1ccc(NC(=O)[C@@H]2CCCN2S(=O)(=O)c2cccc3cccnc23)cc1 7.98%
Cc1c(N2C(=O)CSC2c2ccc(F)cc2)c(=O)n(-c2ccccc2)n1C (stereo not given) -1.84%
Cc1cc(C)n(CC(=O)N2N=C(C(F)F)CC2(O)C(F)F)n1 (stereo not given) 5.91%
O=C(CC1C[C@H](C(=O)N2CCCCC2)[C@@]2(CCc3ccccc3)c3[nH]c4ccccc4c3CCN2C1=O)NCCc1ccccn1 (stereo not given in full) 10.2%
C=CCn1c(=S)[nH]c2sc3c(c2c1=O)CCC3 14.3%
CN(C)CCCn1c(=S)[nH]c2sc3c(c2c1=O)CCCC3 26.2%
CCCn1c(=S)[nH]c2sc3c(c2c1=O)CCCC3 2.13%
C=CCn1c(=S)[nH]c2sc3c(c2c1=O)CCCC3 13.8%
Cc1ccc(-n2c(=S)[nH]c3sc4c(c3c2=O)CCc2ccccc2-4)cc1 4.2%
CCOc1ccc(-n2c(=O)[nH]c3sc4c(c3c2=O)CCCC4)cc1 12.1%
CCn1c(=S)[nH]c2sc3c(c2c1=O)CCCC3 47.9%
COCCCn1c(=S)[nH]c2sc3c(c2c1=O)CCCS3 7.39%
COc1ccc(/C(C)=N/NC(=S)Nc2cc(C)ccc2C)cc1 -5.64%
CCOC(=O)C1C(=O)CC(C)(O)C(C(=O)OCC)C1c1ccc([N+](=O)[O-])cc1 (stereo not given) 11.4%
COc1ccc(N2CCN(c3nc4cc(C)ccc4cc3C=O)CC2)cc1 2.5%
Cc1ccc(C2=NN(C(=O)CSc3nc4ncc(Cl)cc4[nH]3)C(c3ccco3)C2)cc1 (stereo not given) 5.98%
C/C(=N\NC(=O)Cn1cnc2ccccc21)c1cccs1 4.15%
COc1ccc2c3n(nc2c1)CCN=C3c1ccc(C)cc1 4.94%
COc1cccc(-c2cc(C(=O)NC3CCCCC3)no2)c1 6.22%
O=C(NCc1ccccc1)C12CC3CC(CC(Br)(C3)C1)C2 5.84%
O=C1CCC(=O)N(c2ccccc2)N1 3.91%
O=C1CCN(S(=O)(=O)c2ccccc2)N1 -45.5%
Cc1[nH]c(-c2ccc(F)cc2)cc1C(=O)N1CCN(c2cccc(Cl)c2)CC1 21.1%
COC(=O)Cn1ccc(N(C)C)c(C#N)c1=O -1.06%
CCOC(=O)N1CCN(Cc2nc(-c3ccc(Cl)cc3)no2)CC1 0.28%
CC(C)Oc1cccc(C(=O)NC(=S)Nc2ccc(Cl)c(C(=O)O)c2)c1 0.71%
O=C(CCNC(=O)C1CCN(S(=O)(=O)c2ccc(F)cc2)CC1)NCCc1ccc(Cl)cc1 1.71%
CCCN(CC(=O)Nc1ccc(F)c(F)c1F)C(=O)c1ccc2c(=O)n3c(nc2c1)CCC3 1.86%
CC1(Cc2cn(CCC#N)c3ccccc23)OCCO1 15.8%
N#CCCn1cc(CNC2CCC(O)CC2)c2ccccc21 (stereo not given) 3.99%
CCCCCC(=O)NC(NC(=S)NC1CCS(=O)(=O)C1)C(Cl)(Cl)Cl (stereo not given) 8.9%
Cc1cccc(OCCSc2nc(N)cc(N)n2)c1 25.9%
O=[N+]([O-])c1ccc(C=NNc2ccccc2)cc1 0.7%
O=C(N/N=C/c1ccc[nH]1)c1ccc([N+](=O)[O-])cc1 13.2%
Nc1c(N(CCO)C(=O)C2CCCC2)c(=O)[nH]c(=O)n1Cc1ccccc1 2.35%
Cc1cc(C)cc(NC(=O)C2(c3ccccc3)CC2(Cl)Cl)c1 (stereo not given) 8.14%
COc1ccc(/C=N/N2CCN(C3c4ccccc4-c4ccccc43)CC2)cc1O 11.6%
CN(C(=O)CSc1nc2[nH]ncc2c(=O)[nH]1)c1ccccc1 2.08%
